The values below come from PMC7862700, “An all-to-all approach to the identification of sequence-specific readers for epigenetic DNA modifications on cytosine”.

Common to all, as to experiment: DAPPL (digital affinity profiling via proximity ligation, sequencing); 10 mM Tris-HCl pH 7.5, 50 mM NaCl, 1 mM DTT, 4% glycerol, room temperature, 30 min; GST-TFs on glutathione beads, 16-mer random dsDNA library, 0.1% formaldehyde crosslink after washing; high values mean tight binding
Common to all, as to settings: protein: recombinant; tags: N-terminal GST; dsDNA, one strand shown

Test [1] concerns the target T1, FLI1 (Homo sapiens, UniProt Q01543 1-452).
T1 sequence: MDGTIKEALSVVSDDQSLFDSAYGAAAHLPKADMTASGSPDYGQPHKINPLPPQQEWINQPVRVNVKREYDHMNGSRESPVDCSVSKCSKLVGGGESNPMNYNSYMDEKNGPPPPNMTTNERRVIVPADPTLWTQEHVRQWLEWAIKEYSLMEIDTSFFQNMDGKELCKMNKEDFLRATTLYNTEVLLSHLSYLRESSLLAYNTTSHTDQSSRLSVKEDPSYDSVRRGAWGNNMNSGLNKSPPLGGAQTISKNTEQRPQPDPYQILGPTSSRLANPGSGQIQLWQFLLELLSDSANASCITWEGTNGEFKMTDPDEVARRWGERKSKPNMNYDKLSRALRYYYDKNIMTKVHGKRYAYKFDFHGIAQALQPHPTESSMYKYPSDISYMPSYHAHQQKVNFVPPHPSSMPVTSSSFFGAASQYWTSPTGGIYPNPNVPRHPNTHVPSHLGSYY
Put shortly: (§1)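 Each value of binding signal is a hexamer's read frequency for a factor divided by the same hexamer's frequency in the tag-only sample. Barcoded, bead-captured GST fusions of human transcription factors made in yeast were pooled with that sample and incubated with 200 nmole of a random double-stranded 16-mer DNA library in Tris/NaCl/DTT/glycerol buffer at room temperature for 30 min. Washing, 0.1% formaldehyde crosslinking, proximity ligation, PCR and Illumina NextSeq500 sequencing followed.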

The target of test [2] is T2, ELK1 (Homo sapiens, UniProt P19419 1-428).
T2 sequence: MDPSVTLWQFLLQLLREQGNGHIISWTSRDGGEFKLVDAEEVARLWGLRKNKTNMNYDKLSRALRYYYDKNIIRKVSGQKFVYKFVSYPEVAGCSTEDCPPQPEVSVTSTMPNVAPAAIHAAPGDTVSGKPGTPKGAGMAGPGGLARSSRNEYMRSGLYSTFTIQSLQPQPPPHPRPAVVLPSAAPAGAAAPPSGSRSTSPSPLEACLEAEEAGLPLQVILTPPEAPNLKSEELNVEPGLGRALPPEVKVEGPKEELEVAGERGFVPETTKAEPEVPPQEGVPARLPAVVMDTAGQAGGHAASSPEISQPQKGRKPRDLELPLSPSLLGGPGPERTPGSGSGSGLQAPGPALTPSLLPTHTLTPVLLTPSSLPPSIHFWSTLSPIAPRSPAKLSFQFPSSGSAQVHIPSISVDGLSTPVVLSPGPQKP
Put shortly:
as §1

Test [3] deals with T3, GABPA (Homo sapiens, UniProt Q06546 1-454).
T3 sequence: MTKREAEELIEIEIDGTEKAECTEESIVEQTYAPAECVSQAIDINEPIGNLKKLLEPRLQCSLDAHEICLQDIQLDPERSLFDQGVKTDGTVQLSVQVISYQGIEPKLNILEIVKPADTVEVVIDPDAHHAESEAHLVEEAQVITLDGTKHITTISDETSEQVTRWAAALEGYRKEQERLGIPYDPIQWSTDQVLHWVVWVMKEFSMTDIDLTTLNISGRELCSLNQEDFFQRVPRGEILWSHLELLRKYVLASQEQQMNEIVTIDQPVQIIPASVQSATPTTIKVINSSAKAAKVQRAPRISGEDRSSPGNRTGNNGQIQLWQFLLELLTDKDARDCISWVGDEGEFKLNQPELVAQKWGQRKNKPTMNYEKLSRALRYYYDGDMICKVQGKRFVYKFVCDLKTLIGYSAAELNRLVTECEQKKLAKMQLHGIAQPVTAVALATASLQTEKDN
Put shortly: as §1

The target in test [4] is T4, ERG (Homo sapiens, UniProt P11308 1-479).
T4 sequence: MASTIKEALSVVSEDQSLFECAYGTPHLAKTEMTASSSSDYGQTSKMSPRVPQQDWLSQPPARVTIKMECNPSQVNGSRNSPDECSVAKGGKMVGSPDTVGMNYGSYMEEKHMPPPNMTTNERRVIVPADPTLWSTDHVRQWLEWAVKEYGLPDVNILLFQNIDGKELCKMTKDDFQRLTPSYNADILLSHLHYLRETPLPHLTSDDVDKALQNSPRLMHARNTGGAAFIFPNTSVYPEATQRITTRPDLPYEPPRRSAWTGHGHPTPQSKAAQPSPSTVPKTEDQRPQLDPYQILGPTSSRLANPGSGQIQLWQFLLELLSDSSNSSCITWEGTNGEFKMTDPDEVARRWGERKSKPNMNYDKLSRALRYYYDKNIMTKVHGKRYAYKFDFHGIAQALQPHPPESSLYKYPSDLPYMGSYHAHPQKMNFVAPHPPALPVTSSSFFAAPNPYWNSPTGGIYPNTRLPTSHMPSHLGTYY
In a few lines:
as §1

The target of test [5] is ELF1 (Homo sapiens, UniProt P32519 1-619). In a few lines: as §1
Chain of ELF1 (P32519 whole entry): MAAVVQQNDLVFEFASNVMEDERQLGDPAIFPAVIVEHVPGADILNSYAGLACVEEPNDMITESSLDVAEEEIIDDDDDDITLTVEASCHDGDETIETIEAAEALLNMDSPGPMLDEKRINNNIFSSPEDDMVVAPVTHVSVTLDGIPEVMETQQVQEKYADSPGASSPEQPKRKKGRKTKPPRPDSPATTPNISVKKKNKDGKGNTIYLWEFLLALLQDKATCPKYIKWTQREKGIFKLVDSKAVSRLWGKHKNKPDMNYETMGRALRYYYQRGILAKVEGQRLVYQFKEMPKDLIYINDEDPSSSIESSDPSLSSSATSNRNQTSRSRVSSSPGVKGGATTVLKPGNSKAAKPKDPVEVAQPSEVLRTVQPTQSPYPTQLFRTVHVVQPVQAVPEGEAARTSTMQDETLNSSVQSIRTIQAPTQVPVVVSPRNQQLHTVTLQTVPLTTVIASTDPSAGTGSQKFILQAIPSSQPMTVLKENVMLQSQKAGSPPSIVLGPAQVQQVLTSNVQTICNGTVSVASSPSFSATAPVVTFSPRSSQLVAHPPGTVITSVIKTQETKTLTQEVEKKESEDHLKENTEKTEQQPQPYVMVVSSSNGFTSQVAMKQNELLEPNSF
The target of test [6] is T5, EHF (Homo sapiens, UniProt Q9NZC4 1-300).
T5 sequence: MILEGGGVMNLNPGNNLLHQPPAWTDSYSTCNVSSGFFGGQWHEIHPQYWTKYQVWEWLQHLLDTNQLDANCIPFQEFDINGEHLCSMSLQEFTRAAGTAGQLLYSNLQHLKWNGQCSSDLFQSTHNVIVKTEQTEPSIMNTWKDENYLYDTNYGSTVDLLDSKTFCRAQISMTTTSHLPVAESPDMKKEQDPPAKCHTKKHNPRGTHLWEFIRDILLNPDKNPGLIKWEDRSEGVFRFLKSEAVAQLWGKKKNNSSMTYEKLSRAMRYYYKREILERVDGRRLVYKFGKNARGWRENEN
Put shortly:
as §1

The target in test [7] is SPI1 (Homo sapiens, UniProt P17947 1-270). In a few lines:
as §1

In test [8] the target is SPIB (Homo sapiens, UniProt Q01892 1-262). In a few lines:
as §1

Test [9] addresses T6, ELK3 (Homo sapiens, UniProt P41970 1-407).
T6 sequence: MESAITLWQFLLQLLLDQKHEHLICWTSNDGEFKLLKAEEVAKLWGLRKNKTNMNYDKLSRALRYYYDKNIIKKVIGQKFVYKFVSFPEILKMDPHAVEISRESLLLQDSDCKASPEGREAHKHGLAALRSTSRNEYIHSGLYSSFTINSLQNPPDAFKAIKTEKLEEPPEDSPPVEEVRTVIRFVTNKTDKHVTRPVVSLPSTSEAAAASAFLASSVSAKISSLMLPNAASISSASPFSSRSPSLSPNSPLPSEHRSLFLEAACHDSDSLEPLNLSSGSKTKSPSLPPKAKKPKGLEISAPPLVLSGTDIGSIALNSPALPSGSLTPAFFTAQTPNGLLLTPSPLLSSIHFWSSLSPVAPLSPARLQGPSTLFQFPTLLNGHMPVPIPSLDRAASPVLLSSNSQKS
Put shortly:
as §1

The target of test [10] is T7, FEV (Homo sapiens, UniProt Q99581 1-238).
T7 sequence: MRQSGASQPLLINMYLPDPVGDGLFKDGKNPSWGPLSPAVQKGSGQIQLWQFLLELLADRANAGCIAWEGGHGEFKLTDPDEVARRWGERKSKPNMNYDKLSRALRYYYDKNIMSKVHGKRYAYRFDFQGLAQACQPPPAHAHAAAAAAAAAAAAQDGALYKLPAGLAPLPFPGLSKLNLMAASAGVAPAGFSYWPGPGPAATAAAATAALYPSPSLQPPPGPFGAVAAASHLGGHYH
In a few lines: as §1

Test [11] has as its target ETV5 (Homo sapiens, UniProt P41161 1-510). In a few lines:
as §1

Test [12] has as its target T8, SPIC (Homo sapiens, UniProt Q8N5J4 1-248).
T8 sequence: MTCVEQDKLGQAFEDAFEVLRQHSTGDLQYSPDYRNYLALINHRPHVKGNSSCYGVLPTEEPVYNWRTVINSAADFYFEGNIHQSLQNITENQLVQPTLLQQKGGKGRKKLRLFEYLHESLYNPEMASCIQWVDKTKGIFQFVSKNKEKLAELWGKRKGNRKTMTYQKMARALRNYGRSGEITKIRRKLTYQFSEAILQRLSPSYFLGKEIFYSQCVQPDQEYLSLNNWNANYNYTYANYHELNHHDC
Put shortly: as §1

Test [13] addresses ELF4 (Homo sapiens, UniProt Q99607 1-663). Put shortly:
as §1

For test [14], the target named is T9, ELK4 (Homo sapiens, UniProt P28324-2 1-405).
T9 sequence: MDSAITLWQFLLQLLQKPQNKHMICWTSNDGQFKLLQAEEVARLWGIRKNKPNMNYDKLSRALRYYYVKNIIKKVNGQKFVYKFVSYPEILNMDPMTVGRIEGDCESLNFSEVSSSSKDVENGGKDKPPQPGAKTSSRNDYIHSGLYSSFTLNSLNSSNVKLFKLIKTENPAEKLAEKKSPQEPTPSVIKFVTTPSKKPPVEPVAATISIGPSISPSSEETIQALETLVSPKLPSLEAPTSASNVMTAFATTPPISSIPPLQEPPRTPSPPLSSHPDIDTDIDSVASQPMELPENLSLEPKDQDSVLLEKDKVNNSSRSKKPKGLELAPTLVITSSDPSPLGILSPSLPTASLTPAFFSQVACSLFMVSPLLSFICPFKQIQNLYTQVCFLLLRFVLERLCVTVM
Put shortly: as §1

Test [15] concerns the target T10, ETV2 (Homo sapiens, UniProt O00321 1-342).
T10 sequence: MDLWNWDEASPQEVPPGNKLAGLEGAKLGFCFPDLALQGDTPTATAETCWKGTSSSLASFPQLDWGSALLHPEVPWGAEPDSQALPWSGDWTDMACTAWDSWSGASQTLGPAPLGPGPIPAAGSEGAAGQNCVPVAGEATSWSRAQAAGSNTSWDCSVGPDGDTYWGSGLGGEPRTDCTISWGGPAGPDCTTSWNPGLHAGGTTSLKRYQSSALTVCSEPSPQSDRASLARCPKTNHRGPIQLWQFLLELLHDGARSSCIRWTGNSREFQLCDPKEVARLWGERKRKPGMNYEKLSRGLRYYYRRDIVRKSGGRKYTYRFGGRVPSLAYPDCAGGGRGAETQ
Put shortly:
as §1

In test [16] the target is T11, ELF3 (Homo sapiens, UniProt P78545 1-371).
T11 sequence: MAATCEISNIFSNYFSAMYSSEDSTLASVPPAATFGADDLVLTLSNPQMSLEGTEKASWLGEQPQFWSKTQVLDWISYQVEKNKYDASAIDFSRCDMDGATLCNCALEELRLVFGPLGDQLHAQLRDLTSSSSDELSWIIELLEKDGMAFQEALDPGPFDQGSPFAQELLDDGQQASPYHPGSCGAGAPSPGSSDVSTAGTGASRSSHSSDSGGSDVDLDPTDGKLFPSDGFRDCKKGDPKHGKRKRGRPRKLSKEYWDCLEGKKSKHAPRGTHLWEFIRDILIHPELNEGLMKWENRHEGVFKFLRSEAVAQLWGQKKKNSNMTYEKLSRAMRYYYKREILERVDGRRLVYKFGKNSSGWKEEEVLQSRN
In a few lines:
as §1

The target of test [17] is ETV1 (Homo sapiens, UniProt P50549 1-477). In a few lines: as §1
Chain of ETV1 (P50549 whole entry): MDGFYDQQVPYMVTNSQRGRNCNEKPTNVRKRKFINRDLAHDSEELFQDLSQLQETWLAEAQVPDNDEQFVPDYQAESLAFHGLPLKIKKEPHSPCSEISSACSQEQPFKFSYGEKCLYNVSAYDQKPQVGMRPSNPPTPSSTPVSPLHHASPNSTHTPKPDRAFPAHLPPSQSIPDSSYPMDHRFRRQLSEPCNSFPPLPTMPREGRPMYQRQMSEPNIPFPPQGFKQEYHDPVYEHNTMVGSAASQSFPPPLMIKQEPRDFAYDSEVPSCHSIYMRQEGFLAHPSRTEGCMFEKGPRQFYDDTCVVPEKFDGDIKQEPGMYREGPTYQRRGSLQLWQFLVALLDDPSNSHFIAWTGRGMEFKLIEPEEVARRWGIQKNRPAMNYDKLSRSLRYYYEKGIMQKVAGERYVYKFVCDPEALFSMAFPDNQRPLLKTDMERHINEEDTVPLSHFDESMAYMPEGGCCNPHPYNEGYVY

Chain of ETV5 (P41161 whole entry): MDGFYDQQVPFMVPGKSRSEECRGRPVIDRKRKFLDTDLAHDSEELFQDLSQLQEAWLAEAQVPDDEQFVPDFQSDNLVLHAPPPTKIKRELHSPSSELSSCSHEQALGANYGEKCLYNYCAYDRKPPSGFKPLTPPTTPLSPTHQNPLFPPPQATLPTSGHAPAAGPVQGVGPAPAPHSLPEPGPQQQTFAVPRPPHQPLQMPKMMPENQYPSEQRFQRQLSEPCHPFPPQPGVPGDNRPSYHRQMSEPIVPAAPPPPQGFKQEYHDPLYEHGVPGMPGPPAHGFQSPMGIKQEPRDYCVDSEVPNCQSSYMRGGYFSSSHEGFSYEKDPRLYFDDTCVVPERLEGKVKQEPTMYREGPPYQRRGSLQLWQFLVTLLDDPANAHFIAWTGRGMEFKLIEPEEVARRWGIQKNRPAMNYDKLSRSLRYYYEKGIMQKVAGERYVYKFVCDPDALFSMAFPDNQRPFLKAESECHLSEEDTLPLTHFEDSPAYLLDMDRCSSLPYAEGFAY
Chain of ELF4 (Q99607 whole entry): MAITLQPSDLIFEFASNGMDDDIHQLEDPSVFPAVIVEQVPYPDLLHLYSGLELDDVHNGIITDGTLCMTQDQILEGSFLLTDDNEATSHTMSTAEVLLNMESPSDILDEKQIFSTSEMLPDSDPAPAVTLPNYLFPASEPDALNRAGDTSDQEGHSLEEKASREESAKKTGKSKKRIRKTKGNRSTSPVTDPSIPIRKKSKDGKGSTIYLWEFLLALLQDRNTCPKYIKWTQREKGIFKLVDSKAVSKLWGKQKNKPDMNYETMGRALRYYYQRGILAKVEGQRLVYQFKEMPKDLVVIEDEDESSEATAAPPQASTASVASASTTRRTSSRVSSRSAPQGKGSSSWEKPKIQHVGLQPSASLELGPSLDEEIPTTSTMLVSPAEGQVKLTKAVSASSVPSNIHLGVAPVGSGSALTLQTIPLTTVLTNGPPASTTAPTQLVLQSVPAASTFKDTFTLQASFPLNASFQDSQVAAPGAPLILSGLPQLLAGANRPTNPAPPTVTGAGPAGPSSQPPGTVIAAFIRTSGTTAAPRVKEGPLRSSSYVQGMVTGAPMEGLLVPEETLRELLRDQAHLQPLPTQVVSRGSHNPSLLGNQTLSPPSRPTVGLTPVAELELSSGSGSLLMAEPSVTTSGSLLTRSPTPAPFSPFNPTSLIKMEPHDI
Chain of SPIB (Q01892 whole entry): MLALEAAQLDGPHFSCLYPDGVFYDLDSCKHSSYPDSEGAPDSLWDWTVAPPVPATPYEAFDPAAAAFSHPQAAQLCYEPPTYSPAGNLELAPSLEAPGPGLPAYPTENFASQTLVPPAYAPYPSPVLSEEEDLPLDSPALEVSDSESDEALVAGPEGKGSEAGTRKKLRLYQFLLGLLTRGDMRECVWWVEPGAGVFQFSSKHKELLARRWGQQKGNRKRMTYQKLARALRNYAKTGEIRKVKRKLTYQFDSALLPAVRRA

Regarding GCCCTC, the binding signal is 1.12 fold enrichment (6-mer frequency, TF over GST control) in test [1]; 1.18 fold enrichment (6-mer frequency, TF over GST control) in test [2]; 1.25 fold enrichment (6-mer frequency, TF over GST control) in test [3]; 1.11 fold enrichment (6-mer frequency, TF over GST control) in [4]; 1.17 fold enrichment (6-mer frequency, TF over GST control) in test [5]; 1.18 fold enrichment (6-mer frequency, TF over GST control) in test [6]. In addition, the binding signal is 1.1 fold enrichment (6-mer frequency, TF over GST control) in test [7]; 1.18 fold enrichment (6-mer frequency, TF over GST control) in [8]; 1.15 fold enrichment (6-mer frequency, TF over GST control) in test [9]; 1.18 fold enrichment (6-mer frequency, TF over GST control) in test [10]; 1.12 fold enrichment (6-mer frequency, TF over GST control) in test [11]; 1.26 fold enrichment (6-mer frequency, TF over GST control) in test [12]. In addition, the binding signal in test [13] was 1.3 fold enrichment (6-mer frequency, TF over GST control); in test [14], 1.1 fold enrichment (6-mer frequency, TF over GST control); in test [15], 1.27 fold enrichment (6-mer frequency, TF over GST control); in [16], 1.18 fold enrichment (6-mer frequency, TF over GST control); in test [17], 1.18 fold enrichment (6-mer frequency, TF over GST control).
With ACCTCA, the binding signal in test [1] was 1.2 fold enrichment (6-mer frequency, TF over GST control); in test [2], 1.16 fold enrichment (6-mer frequency, TF over GST control); in [3], 1.29 fold enrichment (6-mer frequency, TF over GST control); in test [4], 1.15 fold enrichment (6-mer frequency, TF over GST control); in test [5], 1.23 fold enrichment (6-mer frequency, TF over GST control); in test [6] it was 1.28 fold enrichment (6-mer frequency, TF over GST control). The binding signal in test [7] is 1.22 fold enrichment (6-mer frequency, TF over GST control); in [8] it was 1.19 fold enrichment (6-mer frequency, TF over GST control); in [9], 1.19 fold enrichment (6-mer frequency, TF over GST control); in test [10], 1.17 fold enrichment (6-mer frequency, TF over GST control); in test [11], 1.16 fold enrichment (6-mer frequency, TF over GST control); in test [12], 1.33 fold enrichment (6-mer frequency, TF over GST control). The binding signal is 1.2 fold enrichment (6-mer frequency, TF over GST control) in [13]; 1.26 fold enrichment (6-mer frequency, TF over GST control) in test [14]; 1.2 fold enrichment (6-mer frequency, TF over GST control) in test [15]; 1.24 fold enrichment (6-mer frequency, TF over GST control) in test [16]; 1.32 fold enrichment (6-mer frequency, TF over GST control) in test [17].
